From PubChem BioAssay AID1159580 (chemical genetic matrix, 2015)
The campaign covered roughly 5,500 compounds. About 2,000 (36%) were called active. Not shown: some 18% with an inconclusive outcome. The list shows a part of the results. Values without a mark were called inactive. Cut-off read from the data, not from the text of the source: active = normalized growth mostly below about 0.91 (no sharp cut-off); inconclusive = no clear call, values can overlap the other calls; inactive = mostly above about 0.92.

Assay: chemical genetic growth profiling, strain panel (AID 1159580);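 note: tested at 20 µM; growth read once vehicle control cultures reached saturation at 30 °C; 1 = growth at the plate median or of vehicle wells; lower values mean less growth of the strain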
Settings: S. cerevisiae deletion strains, growth OD

## CCCCC(CC)CN1CN(CC(CC)CCCC)CC(C)(N)C1 (stereo not drawn)
Locus YAL013W, strain DEP1, active compounds read low
  normalized growth: 0.14 (active)
Locus YAL021C, strain ccr4, active compounds read low
  normalized growth: 0.0639 (active)
Locus YAL026C, strain drs2, active compounds read low
  normalized growth: 0.0615 (active)
Locus YAL030W, strain snc1, active compounds read low
  normalized growth: 0.0534 (active)
Locus YBL061C, strain skt5, active compounds read low
  normalized growth: 0.0552 (active)
Locus YBR009C, strain hhf1, active compounds read low
  normalized growth: 0.0618 (active)
Locus YBR021W, strain FUR4, active compounds read low
  normalized growth: 0.168 (active)
Locus YBR023C, strain chs3, active compounds read low
  normalized growth: 0.0607 (active)
Locus YBR171W, strain sec66, active compounds read low
  normalized growth: 0.0721 (active)
Locus YBR229C, strain ROT2, active compounds read low
  normalized growth: 0.816 (active)
Locus YBR231C, strain swc5, active compounds read low
  normalized growth: 0.0597 (active)
Locus YBR279W, strain paf1, active compounds read low
  normalized growth: 0.088 (active)
Locus YCL011C, strain gbp2, active compounds read low
  normalized growth: 0.0548 (active)
Locus YCL016C, strain dcc1, active compounds read low
  normalized growth: 0.0625 (active)
Locus YCL029C, strain bik1, active compounds read low
  normalized growth: 0.573 (active)
Locus YCL061C, strain MRC1, active compounds read low
  normalized growth: 0.062 (active)
Locus YCL069W, strain vba3, active compounds read low
  normalized growth: 0.0607 (active)
Locus YCR088W, strain abp1, active compounds read low
  normalized growth: 0.0577 (active)
Locus YDL005C, strain med2, active compounds read low
  normalized growth: 0.0691 (active)
Locus YDL035C, strain GPR1, active compounds read low
  normalized growth: 0.329 (active)
Locus YDL040C, strain nat1, active compounds read low
  normalized growth: 0.055 (active)
Locus YDL074C, strain BRE1, active compounds read low
  normalized growth: 0.228 (active)
Locus YDL101C, strain DUN1, active compounds read low
  normalized growth: 0.417 (active)
Locus YDL134C, strain PPH21, active compounds read low
  normalized growth: 0.58 (active)
Locus YDL185W, strain tfp1, active compounds read low
  normalized growth: 1.02
Locus YDL192W, strain arf1, active compounds read low
  normalized growth: 0.0997 (active)
Locus YDR001C, strain nth1, active compounds read low
  normalized growth: 0.0567 (active)
Locus YDR069C, strain doa4, active compounds read low
  normalized growth: 0.0614 (active)
Locus YDR101C, strain arx1, active compounds read low
  normalized growth: 0.573 (active)
Locus YDR137W, strain rgp1, active compounds read low
  normalized growth: 0.111 (active)
Locus YDR150W, strain NUM1, active compounds read low
  normalized growth: 0.801 (active)
Locus YDR159W, strain sac3, active compounds read low
  normalized growth: 0.0869 (active)
Locus YDR162C, strain NBP2, active compounds read low
  normalized growth: 0.233 (active)
Locus YDR195W, strain ref2
  normalized growth: 0.116 (active)
Locus YDR297W, strain sur2, active compounds read low
  normalized growth: 0.0539 (active)
Locus YDR318W, strain mcm21, active compounds read low
  normalized growth: 0.471 (active)
Locus YDR334W, strain swr1, active compounds read low
  normalized growth: 0.0598 (active)
Locus YDR335W, strain msn5, active compounds read low
  normalized growth: 0.0571 (active)
Locus YDR388W, active compounds read low
  normalized growth: 0.15 (active)
Locus YDR392W, strain spt3, active compounds read low
  normalized growth: 0.0725 (active)
Locus YDR502C, strain sam2, active compounds read low
  normalized growth: 0.401 (active)
Locus YEL003W, strain gim4, active compounds read low
  normalized growth: 0.0521 (active)
Locus YEL037C, strain rad23, active compounds read low
  normalized growth: 0.0554 (active)
Locus YEL061C, strain CIN8 (second series), active compounds read low
  normalized growth: 0.0574 (active)
Locus YEL061C, strain CIN8, active compounds read low
  normalized growth: 0.472 (active)
Locus YER015W, strain faa2, active compounds read low
  normalized growth: 0.0593 (active)
Locus YER016W, strain bim1, active compounds read low
  normalized growth: 0.0563 (active)
Locus YER110C, active compounds read low
  normalized growth: 0.627 (active)
Locus YER111C, strain swi4, active compounds read low
  normalized growth: 0.0661 (active)
Locus YER155C, strain BEM2 (second series), active compounds read low
  normalized growth: 0.0846 (active)
Locus YER155C, strain BEM2, active compounds read low
  normalized growth: 0.425 (active)
Locus YER167W, strain BCK2, active compounds read low
  normalized growth: 0.55 (active)
Locus YFR010W, strain ubp6, active compounds read low
  normalized growth: 0.0701 (active)
Locus YGL078C, strain dbp3, active compounds read low
  normalized growth: 1
Locus YGL086W, strain mad1, active compounds read low
  normalized growth: 0.283 (active)
Locus YGL167C, strain pmr1, active compounds read low
  normalized growth: 0.0684 (active)
Locus YGL173C, strain kem1, active compounds read low
  normalized growth: 0.0624 (active)
Locus YGL227W, strain vid30, active compounds read low
  normalized growth: 0.0601 (active)
Locus YGL240W, strain doc1, active compounds read low
  normalized growth: 0.0704 (active)
Locus YGL248W, strain PDE1, active compounds read low
  normalized growth: 0.633 (active)
Locus YGL253W, strain hxk2, active compounds read low
  normalized growth: 0.0538 (active)
Locus YGR078C, strain PAC10, active compounds read low
  normalized growth: 0.469 (active)
Locus YGR135W, strain pre9, active compounds read low
  normalized growth: 0.381 (active)
Locus YGR229C, strain SMI1, active compounds read low
  normalized growth: 0.0664 (active)
Locus YGR252W, strain gcn5, active compounds read low
  normalized growth: 0.224 (active)
Locus YHR013C, strain ard1, active compounds read low
  normalized growth: 0.124 (active)
Locus YHR027C, strain rpn1, active compounds read low
  normalized growth: 0.0601 (active)
Locus YHR030C, strain SLT2, active compounds read low
  normalized growth: 0.133 (active)
Locus YHR079C, strain IRE1 (second series), active compounds read low
  normalized growth: 0.573 (active)
Locus YHR094C, strain hxt1, active compounds read low
  normalized growth: 0.911 (active)
Locus YHR129C, strain ARP1, active compounds read low
  normalized growth: 0.716 (active)
Locus YHR142W, strain chs7, active compounds read low
  normalized growth: 0.077 (active)
Locus YHR200W, strain rpn10, active compounds read low
  normalized growth: 0.214 (active)
Locus YIL066C, strain RNR3, active compounds read low
  normalized growth: 0.45 (active)
Locus YIL073C, strain SPO22, active compounds read low
  normalized growth: 0.364 (active)
Locus YIL125W, strain kgd1, active compounds read low
  normalized growth: 1.01
Locus YIR030C, strain dcg1, active compounds read low
  normalized growth: 0.651 (active)
Locus YJL092W, strain hpr5, active compounds read low
  normalized growth: 0.0575 (active)
Locus YJL095W, strain BCK1 (second series), active compounds read low
  normalized growth: 0.0537 (active)
Locus YJL095W, strain BCK1, active compounds read low
  normalized growth: 0.188 (active)
Locus YJL115W, strain asf1, active compounds read low
  normalized growth: 0.068 (active)
Locus YJL129C, strain trk1, active compounds read low
  normalized growth: 0.083 (active)
Locus YJL134W, strain LCB3, active compounds read low
  normalized growth: 0.918 (active)
Locus YJL154C, strain vps35, active compounds read low
  normalized growth: 0.0563 (active)
Locus YJL164C, strain tpk1, active compounds read low
  normalized growth: 0.0598 (active)
Locus YJL166W, strain qcr8, active compounds read low
  normalized growth: 0.0595 (active)
Locus YJL168C, strain set2, active compounds read low
  normalized growth: 0.826 (active)
Locus YJL187C, strain SWE1 (second series), active compounds read low
  normalized growth: 0.513 (active)
